Source: PubChem (National Center for Advancing Translational Sciences (NCATS))
mIDH1 inhibitor = human IDH1 R132H inhibition | IDH1-R132H enzyme, NADPH consumption, diaphorase/resazurin fluorescence | Potency, µM (top dose mostly 76.6 µM), inactives show at the top dose activity change, negative = inhibition, actives largely listed as inhibitors | hit rate 0.093% among 390,000 | AID 602179; also: potency is read from the fitted curve at half-maximal effect; nearly all actives have a fitted effect of over 65% in size
Target sequence (O75874 whole entry R132H, stated change not applied): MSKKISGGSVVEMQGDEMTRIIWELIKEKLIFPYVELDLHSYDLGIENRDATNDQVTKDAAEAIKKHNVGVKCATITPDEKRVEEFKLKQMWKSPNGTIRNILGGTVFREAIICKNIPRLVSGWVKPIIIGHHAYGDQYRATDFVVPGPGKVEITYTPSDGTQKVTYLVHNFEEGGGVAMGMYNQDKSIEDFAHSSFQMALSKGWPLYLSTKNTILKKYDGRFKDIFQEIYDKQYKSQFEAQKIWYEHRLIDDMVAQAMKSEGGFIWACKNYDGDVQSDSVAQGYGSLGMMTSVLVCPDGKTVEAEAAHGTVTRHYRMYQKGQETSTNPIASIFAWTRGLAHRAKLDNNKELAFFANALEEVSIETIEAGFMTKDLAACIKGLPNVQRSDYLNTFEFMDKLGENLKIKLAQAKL
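IDH1-R132H (0.5 ug/mL dispensed) in pH 7.5 Tris buffer was preincubated 30 min with compound, then given a substrate mix of 0.016 mM NADPH and 2 mM alpha-KG for 80 min at room temperature; remaining NADPH was read by diaphorase/resazurin fluorescence.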
TrxR1 substrate = rat thioredoxin reductase 1 substrate activity; Potency, µM (titrated, usually from 114 µM), inactives show at the highest dose activity change, negative = substrate turnover; O89049; hit rate 0.01% among 390,000; purified TrxR1 substrate turnover, NADPH consumption readout; AID 588456; also: potency is read from the fitted curve at half-maximal effect; nearly all actives have a fitted effect of over 50% in size
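Rat TrxR1, dispensed at 90 nM, was prereduced with 400 uM NADPH (final) for 5 min at ~22 deg C, then incubated with compound 15 min before 400 uM selenite. A first-read NADPH fluorescence drop versus no-compound background flagged substrates.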
TrxR1 inh = inhibitors of rat thioredoxin reductase 1 | Potency, µM (doses to about 114 µM), for inactives: at the highest dose activity change, negative = inhibition, most hits filed as inhibitors | AID 588453 | hit rate 1% among 390,000 | recombinant rTrxR1, NADPH fluorescence consumption, selenite substrate | O89049; also: potency is read from the fitted curve at half-maximal effect; nearly all actives have a fitted effect of over 65% in size
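Rat TrxR1 (90 nM in the dispensed reagent) was pre-reduced with 400 uM NADPH for 5 min at room temperature, then incubated with compound for 15 min. After 400 uM selenite was added, NADPH fluorescence (Ex 340/Em 450 nm) was followed for 8 min.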
Coupling enz = inhibits coupling enzyme system, counter-screen for aldolase hits; activity change, negative = inhibition, % at 58.2 µM, hits read low; coupling enzyme system counterscreen, AmpLite Red fluorescence; hit rate 0.67% among 290,000; in the data active = activity change below about -30%
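Coupling enzymes only (glyceraldehyde-3-phosphate) + compound, at 57.5 uM final, 10 min RT; add substrate/coupling/AmpLite Red mix, 20 min RT; fluorescence ex 525/em 598 nm. Actives flag coupling-system interference.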
Eya2 inh = Eya2 (human) phosphatase inhibition; O00167; recombinant Eya2, OMFP fluorescence dephosphorylation (OMFP is methylfluorescein phosphate); Potency, µM (series often up to 76.9 µM), for inactives: top-dose activity, negative = inhibition, usual class: inhibitors; hit rate 0.006% among 330,000; AID 488837; also: potency is read from the fitted curve at half-maximal effect
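Eya2 protein (added as 0.2 uM solution) was preincubated with compound for 10 min at ambient temperature in 50 mM HEPES pH 7.5, 50 mM NaCl, 5 uM MgCl2, 0.05% BSA, 1 mM DTT. OMFP (added at 50 uM) then reacted 10 min; fluorescence read at 485/525 nm.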
An asterisk follows results filed as active; ? = inconclusive; / = no result shown; [ ] = another dose, or the depositor's remark. Compounds with a hit are over-represented: about 1.5% of the library has one in this group of screens. Unless noted, calls follow the shape of the dose curve; as a rule, active = well fitted curve in the direction sought with a large enough effect; inconclusive = small, poorly fitted or top-dose-only effect, or another doubt; inactive = no such curve, though single readings can be large; an effect the other way counts as inactive or inconclusive. % is scaled to controls: 0 for no effect and ±100 for the full control effect.

SMILES | mIDH1 inhibitor | TrxR1 substrate | TrxR1 inh | Coupling enz | Eya2 inh
COC(=O)c1cc(C#N)c(=O)[nH]c1C | -2% | 0% | 0% | -3 | -17%
O=C(CCl)Nc1cccc(-c2cnc3ccccc3n2)c1 | -27% | -1% | 20µM* | 1 | 6%
COc1ccc(-c2nc3c(c4c2C[C@H](c2ccccc2)OC4)CN(S(=O)(=O)c2ccc(C#N)cc2)CC3)c(C)c1 | / | / | / | 3 | /
Cc1ccc2c(C(=O)CNc3nccs3)c[nH]c2c1 | / | -1% | 1% | / | /
C#CCOCCOCCOCCNc1nc(N2CCN(C(=O)C([C@@H](C)CC)n3cc(C(N)COC(=O)C(F)(F)F)nn3)CC2)nc(N2CCN(C(=O)[C@H](CCCCN)n3cc(C(N)[C@H](C)CC)nn3)CC2)n1 (some centres undefined) | -10% | 5% | 50µM* | / | /
CCc1nnc(NS(=O)(=O)c2ccc(NC(=S)NC(=O)c3cccnc3)cc2)s1 | -2% | 8%[57.1 µM] | 1%[57.1 µM] | 6 | 7%
COc1cccc(NC(=S)NC(=O)/C=C/c2ccco2)c1 | 1% | 6%[57.1 µM] | -31%[57.1 µM] | 1 | 3%
O=C(Nc1sc2c(c1C(=O)O)CCCC2)c1ccc(Cl)cc1 | 38% | -13% | 1% | -36* | ?
O=C(CCc1ccccc1)NN1C(=O)C2C3C=CC(O3)C2C1=O (centres undefined) | -5% | -8% | 45µM* | 4 | -4%
CCn1c(=O)c([N+](=O)[O-])c(Cl)c2ccccc21 | 4% | 5% | 2.5µM* | 0 | -4%
O=C1/C(=C/N(C(=O)c2ccco2)c2ccc(Cl)cc2)Sc2ccccc21 | -3% | -7% | 40µM* | 0 | -6%
CCOC(=O)C1CCN(C(=O)CS(=O)Cc2nc(-c3ccc(C)cc3)oc2C)CC1 (centres undefined) | 7% | 1%[57.1 µM] | 14µM* | 1 | 7%
C=C[C@@H]1c2cc(C)ccc2N(S(=O)(=O)c2ccc(C)cc2)[C@H](c2ccc(C(=O)OC)cc2)C1(C#N)C#N | / | 8% | 22% | / | /
Cc1ccc(S(=O)(=O)N2CCN(c3nc(-c4cccs4)nc4ccccc34)CC2)c(C)c1 | / | -1% | 4% | / | /
CC(=O)NC1C(=O)N(CCN2CCOCC2)c2ccc(Br)cc21 (centres undefined) | ? | 5%[0.0914 µM] | 4% | -1 | 25%
O=C1/C(=C/c2ccccn2)COc2ccccc21 | 3% | -14%[57.1 µM] | 22µM* | -4 | -27%
Cc1ccc(NC(=O)C[n+]2ccn(C3=C([O-])c4ccccc4C3=O)c2)cc1 | 4% | -12%[57.1 µM] | 31%[57.1 µM] | 2 | 13%
Cc1ccc(C(=O)Oc2oc(-c3ccco3)nc2C=Nc2ccc(Cl)cc2)cc1 | 5% | -2% | 1.8µM* | -3 | 0%
Cc1c(C#N)c(NC(=O)CCl)n(Cc2ccccc2)c1C | -6% | 12%[57.1 µM] | 3.5µM* | 0 | ?
CN(C)CCN(C(=O)CCS(=O)(=O)c1ccccc1)c1nc2cc3c(cc2s1)OCO3 | 1% | -7% | -29% | / | 5%
COc1ccc(-c2cc(OC(=O)c3ccc(Cl)cc3)c3c(C)oc(C)c3c(=O)c2)cc1 | 0% | -7% | 50µM* | / | /
CCOc1ccc2oc(C(=O)N(C)CCc3ccc(OC)c(OC)c3)c(C)c2c1 | 16% | -1% | 2% | / | 24%
CN(C)c1ccc2cc(S(=O)(=O)O)cc(O)c2c1 | 13% | 590% | 165% | / | /
COc1ccc(-c2ccc(OC)c(C3C4C=CCCC4(C)C(=O)N3Cc3ccccc3)c2)cc1 (centres undefined) | / | 11%[57.1 µM] | 19% | 0 | /
O=c1ccc2cc(O)c(O)cc2o1 | 15% | 332% | 51% | 1 | 0%
SMILES | mIDH1 inhibitor | TrxR1 substrate | TrxR1 inh | Coupling enz | Eya2 inh
O=C1C=C(N2CCOCC2)c2ccccc2C1=O | 17% | 25µM* | ? | -66* | 9%
COc1ccccc1-c1nc(S(=O)(=O)c2ccccc2)c(N2CCCCC2)o1 | 0% | 7% | 0.89µM* | -3 | 2%
O=c1c(Cl)c(Cl)cnn1Cc1ccccc1Cl | 4% | 5% | 20µM* | -3 | -1%
COc1ccc(C2c3ccc(O)cc3Oc3ncn(Cc4ccco4)c(=N)c32)cc1 (centres undefined) | -1% | 6% | 50µM* | 1 | -2%
CCCN1CCCC(c2cccc(S(C)(=O)=O)c2)C1 (centres undefined) | / | / | / | -7 | /
CSCC[C@H](NC(=O)[C@H](CO)NC(=O)[C@H](Cc1ccc(O)cc1)NC(=O)[C@@H](N)CO)C(=O)N[C@@H](CCC(=O)O)C(=O)N[C@@H](Cc1cnc[nH]1)C(=O)N[C@@H](Cc1ccccc1)C(=O)N[C@@H](CCCNC(=N)N)C(=O)N[C@@H](Cc1c[nH]c2ccccc12)C(=O)NCC(=O)N[C@@H](CCCCN)C(=O)N1CCC[C@H]1C(=O)N[C@H](C(=O)NCC(=O)N[C@@H](CCCCN)C(=O)N[C@@H](CCCCN)C(=O)N[C@@H](CCCNC(=N)N)C(=O)N[C@@H](CCCNC(=N)N)C(=O)N1CCC[C@H]1C(=O)N[C@H](C(=O)N[C@@H](CCCCN)C(=O)N[C@H](C(=O)N[C@@H](Cc1ccc(O)cc1)C(=O)N1CCC[C@H]1C(=O)O)C(C)C)C(C)C)C(C)C | / | / | / | 5 | /
COc1ccc(CCSc2n[nH]c(C(C)C)n2)cc1 | / | 0% | 12% | / | /
Nc1cccc2c1C(=O)N(C(=O)/C=C/c1cccc(Br)c1)C2=O | 0% | 8% | 20µM* | 4 | ?
COc1ccc2cc([S+]([O-])Cc3ncc(C)c(OC)c3C)nc2c1 | / | 7%[57.1 µM] | 13%[57.1 µM] | / | 16%
